SMILES strings stand for the structures. The whole screen tested about 59,000 compounds, of which about 6,500 (11%) were called active. About 15% were inconclusive and are not listed. Rule as the data show it: active = max dye-equivalent concentration above about 10 nM; inconclusive = mostly about 1.1 nM to 9.6 nM; inactive = weaker than that. The list comes from a sample in which actives are over-represented; it also holds similar structures and randomly drawn compounds.

The nature of the experiment: qHTS Assay for Spectroscopic Profiling in A350 Spectral Region. As to conditions: Compound autofluorescence, 340/450 nm, Alexa 350 dye-equivalents; stronger effect = higher value. The text has this:
NIH Molecular Libraries Screening Centers Network [MLSCN]
NIH Chemical Genomics Center [NCGC]
Occasionally, the artifactual effect may originate from the compounds own spectral or other biophysical properties which generally tend to track its assay concentration. Pre-screening/profiling the library with respect to the compounds spectral properties should help one exclude false positives early on. While the most informative fluorescent profiling data set is obtained by performing a full excitation and emission scan of each well by using a monochromator-based plate reader, such an approach is practical only on a very limited scale as scanning each well requires long time. An alternative approach, applied here, is to perform plate reader scans using selected excitation and emission wavelength pairs to generate a multidimensional relational database that correlates compound concentration and the respective relative fluorescence intensity at a given wavelength set. A standard curve of Alexa 350 (A 350) present on each plate as six-point concentration series, was used to compute a normalized fluorescence response, termed dye-equivalent concentration, for each compound at each concentration.
NCGC Assay Protocol Summary:
100 mM Tris buffer, pH 8.0
The wells in columns 1 through 4 of a Kalypsys polypropylene 1536-well compound plate were filled with standard solutions of fluorophore corresponding to the spectral region of interest. Solutions of A 350 were placed in the following wells: I1, J1: 3 mM, I2, J2: 300 uM, I3, J3: 30 uM, I4, J4: zero (DMSO), K1, L1: 3 uM, K2, L2: […], K3, L3: 300 nM, K4, L4: zero (DMSO).
Six uL of buffer were dispensed to 1536-well Greiner black plates. Compounds and dye standards (23 nL) were transferred via Kalypsys PinTool. The plates were incubated for 15 min at room temperature, and then read on ViewLux (Perkin-Elmer) High-throughput CCD imager using 340 nm and 450 nm excitation and emission filter set.
Keywords: NIH Roadmap, MLSCN, MLI, MLSMR, qHTS, NCGC, A350, A-350, Fluorescent Profiling.
Turning to `O=C(c1ccc2c(c1)C(=O)N(c1ccc(Cl)cc1)C2=O)N1CCN(c2ccccn2)CC1`, the max dye-equivalent concentration result was “inactive”. `CCCCNc1nc2ccccc2nc1NS(=O)(=O)c1cccs1`: the max dye-equivalent concentration was 61 nM (active). Regarding `O=S1(=O)CC(NCc2ccccc2)C(Nc2ccc(Cl)cc2)C1` (stereo unspecified), the max dye-equivalent concentration result was “inactive”. `CCN(CC)C(=O)CSc1nnc(-c2cnccn2)n1-c1ccc(C)cc1`: the max dye-equivalent concentration entry was “inactive”.

`Cc1cc(NC(=O)CCC(=O)N(c2cccc(F)c2)C(C(=O)NC2CCCC2)c2ccncc2)no1` (stereo unspecified): the max dye-equivalent concentration result was “inactive”. In the case of `COc1ccc(CCn2nnnc2C(c2ccccc2)N2CCN(C)CC2)cc1OC` (stereo unspecified) it was “inactive”; in that of `O=C(CN1CCOCC1)N1CCCc2c1c(=O)oc1ccc(OCc3ccccc3)cc21`, 41 nM (active); in that of `COCCNC(=O)c1ccccc1-c1nc(-c2ccccc2Cl)no1`, “inactive”.

`Cc1cc(OCC(=O)O)c(Cl)cc1Cl`: the max dye-equivalent concentration result is “inactive”. Turning to `Cc1ccc(SCCN2C(=O)NC(C)(C)C2=O)cc1`, the max dye-equivalent concentration entry was “inactive”.

On to `COc1ccc(OC)c([C@H](O)CNC(=O)CN)c1`, for which the max dye-equivalent concentration entry was “inactive”. As to `N#CCSc1nc2ccccc2c(=O)n1-c1ccccc1`, the max dye-equivalent concentration entry was “inactive”. Consider `CN(Cc1ccccc1)Cc1ccccc1F`, for which the max dye-equivalent concentration entry is “inactive”. With `O=C(CSc1nc(-c2ccco2)cc(C(F)(F)F)n1)NCc1cccs1`, the max dye-equivalent concentration entry was “inactive”. Regarding `COc1ccc(C(=O)Cn2nnc(-c3ccc(N4CCOCC4)cc3)n2)cc1OC`, the max dye-equivalent concentration result is “inactive”. In the case of `CCOC(=O)c1c(NC(=O)CSc2nnc(Cc3csc(N)n3)n2C)sc(C)c1C` it was “inactive”; in that of `Cc1ccnc(N2CCCC(C(=O)Nc3cc(F)ccc3C)C2)n1` (stereo unspecified), “inactive”; in that of `O=C(O)c1ccc(C(=O)O)c2c(C(=O)O)ccc(C(=O)O)c12`, “inactive”. For `O=C(Cn1nnc(-c2ccc3c(c2)OCO3)n1)NCc1ccco1`, the max dye-equivalent concentration result was “inactive”. On to `COc1ccc(C(=O)N2CCC[C@@]3(CCN(C(=O)NC(C)C)C3)C2)cc1`, for which the max dye-equivalent concentration entry was “inactive”. In the case of `O=C(Nc1ccc(S(=O)(=O)N2CCCCC2)cc1)c1cnccn1`, the max dye-equivalent concentration entry is “inactive”. As for `COCCn1nnnc1C(c1cc2ccc(OC)cc2[nH]c1=O)N1CCc2ccccc2C1` (stereo unspecified), the max dye-equivalent concentration is 18 nM (active). As to `CC(c1ccccc1)n1c(NCCCn2ccnc2)nc2c1c(=O)[nH]c(=O)n2C` (stereo unspecified), the max dye-equivalent concentration result was “inactive”. In the case of `COc1cc(NC(=O)N2CCOCC2)cc(OC)c1`, the max dye-equivalent concentration result was “inactive”.

With `COc1ccc(CCN2C(=O)c3[nH]nc(-c4ccccc4O)c3C2c2ccc(C)cc2)cc1OC` (stereo unspecified), the max dye-equivalent concentration was 140 nM (active). For `Cn1cccc1C(=O)N1CCC[C@@]2(CCN(Cc3nccs3)C2)C1`, the max dye-equivalent concentration result was “inactive”. As to `CN(C)CCSS(=O)(=O)O`, the max dye-equivalent concentration entry was “inactive”. Regarding `Cn1nnc2cc(C(=O)NCCC3=CCCCC3)ccc21`, the max dye-equivalent concentration entry was “inactive”. For `Cc1cc(NC(=O)COC(=O)c2ccc(F)c(S(=O)(=O)N3CCOCC3)c2)no1`, the max dye-equivalent concentration result was “inactive”. As to `COc1ccc(OC)c(NC(=O)CSc2nc3cccnc3n2C)c1`, the max dye-equivalent concentration result was “inactive”. On to `Cc1cc(NC(=O)Cn2nc(C(F)(F)F)c3c2CCCC3)no1`, for which the max dye-equivalent concentration entry is “inactive”. In the case of `Cc1ccc(-c2csc3nnc(SCC(=O)NCc4ccco4)n23)cc1`, the max dye-equivalent concentration result is “inactive”.

In the case of `Cc1cc2c(cc1C)NC(c1ccccn1)C1=C(CC(C)(C)CC1=O)N2` (stereo unspecified), the max dye-equivalent concentration entry is “inactive”. For the compound `COc1ccccc1CNc1ncnc2ccc(-c3c(C)noc3C)cc12`, the max dye-equivalent concentration entry was “inactive”. With `CC(=O)OCc1cc(=O)n(C)c(=O)n1C`, the max dye-equivalent concentration entry was “inactive”. For `COc1cccc(Cn2c(=O)cnc3cncnc32)c1`, the max dye-equivalent concentration result was “inactive”. Consider `COCCCN1C(=O)c2ccc(C(=O)Nc3ccc(OC)cc3OC)cc2C1=O`, for which the max dye-equivalent concentration entry was “inactive”. In the case of `CS(=O)(=O)N1CCC2(CCN(c3ccncc3)CC2)CC1`, the max dye-equivalent concentration result is “inactive”.

As to `COc1ccccc1NC(=O)C1=C(C)Nc2ncnn2C1c1ccc(C)o1` (stereo unspecified), the max dye-equivalent concentration result is “inactive”. As to `CNc1nc(-c2ccccc2OC)nc2ccccc12`, the max dye-equivalent concentration result was “inactive”.

Take `O=C(CCC(=O)N1CCN(S(=O)(=O)c2ccccc2)CC1)NC1CCCc2ccccc21` (stereo unspecified): the max dye-equivalent concentration result is “inactive”. On to `O=C(c1ccco1)N1CCC[C@@]2(CCN(Cc3nccs3)C2)C1`, for which the max dye-equivalent concentration entry is “inactive”.

For the compound `COc1ccc2oc(=O)c(C(=O)N3CCN(c4ccccc4F)CC3)cc2c1`, the max dye-equivalent concentration was 41 nM (active). Turning to `COCCn1c(=O)c(-c2cc(F)cc(F)c2)nc2cnc(N3CCNCC3)nc21`, the max dye-equivalent concentration is 390 nM (active). In the case of `COc1ccccc1-c1nc(N2CCN(C)CC2)c2ccccc2n1` it was “inactive”; in that of `CCCn1c(C(O)c2cc(OC)ccc2OC)nc2ccccc21` (stereo unspecified), “inactive”; in that of `O=C1CCC(=O)N1CCOP1(=O)COc2ccccc2OC1`, “inactive”. On to `CS(=O)(=O)N1CCC2(CC1)CN(Cc1cc(C(F)(F)F)cc(C(F)(F)F)c1)C2`, for which the max dye-equivalent concentration result was “inactive”. As for `COc1ccc(CCn2c(=N)c(C(=O)NCc3ccco3)cc3c(=O)n4cccc(C)c4nc32)cc1`, the max dye-equivalent concentration is 15 nM (active). As to `COC(=O)Nc1nc2ccc(Sc3ccccc3)cc2[nH]1`, the max dye-equivalent concentration is 16 nM (active). On to `CC(C)c1nc(N2CCOCC2)c(C#N)c2c1COC(C)(C)C2`, for which the max dye-equivalent concentration was 150 nM (active).

With `CCCN(CCC)CCNC(=O)c1cc2c(C)nc3ccccc3c2o1`, the max dye-equivalent concentration is 18 nM (active). To `CCCCC(=O)N1CC2(C)CN(C(=O)CCCC)CC(C)(C1)C2=O` belongs “inactive”; to `CC1(N2CCOCC2)CC2(O)C(=[N+]1[O-])CCc1nonc12` (stereo unspecified), “inactive”.

Consider `COc1ccc(CNc2ncncc2-c2ccccc2C)c(OC)c1`, for which the max dye-equivalent concentration result is “inactive”. For the compound `COC(=O)c1ccc(CSc2nc3ccccc3c(=O)n2-c2cccc(OC)c2)o1`, the max dye-equivalent concentration entry was “inactive”.
